This note sets out measurements from PubChem BioAssay (Tox21).

“And” between values parts separate entries of the source, which are not always exact repeats. Equal entries are not always repeated. Inconclusive results are not listed. Some compounds were tested as several samples or in several runs, with calls that do not always agree. The source made the active and inactive calls. Unless noted, calls follow the shape of the dose curve; as a rule, active = well fitted curve in the direction sought with a large enough effect in the repeat runs; inconclusive = weak or mixed curves; inactive = no such curve, though single readings can be large; an effect the other way counts as inactive or inconclusive.

Test [1] can be described thus: Human pregnane X receptor (PXR) small molecule agonists, qHTS cell viability counter screen (AID 1346977). Also: nearly all actives have a fitted effect of over 50% in size. Also: potency is read from the fitted curve at half-maximal effect. An outline of the steps:
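PXR-Luc HepG2 cells in medium with 5% charcoal-stripped FBS were pre-incubated 5hr, then exposed to compounds for 24hr at 37C. Viability was read in the same wells by CellTiter-Fluor fluorescence, reagent added after 23hr with a 1hr incubation.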

A short description of test [2]: Caspase-3/7 induction in HepG2 cells by small molecules, qHTS assay (AID 1346978). Also: % is scaled to controls: 0 for no effect and ±100 for the full control effect; nearly all actives have a fitted effect of over 15% in size. The gist of the method: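 Wild-type HepG2 cells, 2,000/well, settled 5 hr at 37 C and 5% CO2, then compound-treated for 17 hr; caspase-3/7 activity read by luminescent Caspase-Glo 3/7 after 30 min at room temperature.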
For orientation: qHTS replaces the single test concentration by a dilution series.

Test [3] can be described thus: Caspase-3/7 induction in CHO-K1 cells by small molecules, qHTS cell viability counter screen (AID 1346979). Also: nearly all actives have a fitted effect of over 35% in size. Also: potency is read from the fitted curve at half-maximal effect. The gist of the method: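 Wild-type CHO-K1 cells were seeded at 1,500 per well, rested 5hr at 37 C, then exposed to compounds in DMSO. After 16hr, CellTiter-Fluor reagent was added and fluorescence read 1hr later as the viability measure.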
Test [4] can be described thus: Caspase-3/7 induction in CHO-K1 cells by small molecules, qHTS assay (AID 1346980). Also: % is scaled to controls: 0 for no effect and ±100 for the full control effect; nearly all actives have a fitted effect of over 15% in size. The gist of the method:
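Wild-type CHO-K1 cells exposed to compounds for 17hr at 37 C, 5% CO2. Caspase-3/7 activity then measured by Caspase-Glo 3/7 luminescence after 30min at room temperature.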

Test [5] can be described thus: Caspase-3/7 induction in HepG2 cells by small molecules, qHTS cell viability counter screen (AID 1346981). Also: nearly all actives have a fitted effect of over 30% in size. Also: potency is read from the fitted curve at half-maximal effect. An outline of the steps: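 Treatment of HepG2 cells with DMSO-delivered compounds ran 16 hr at 37 C following a 5-hr pre-incubation of 2,000 cells/well. CellTiter-Fluor fluorescence, read after 1 hr, served as the viability measure in a qHTS format.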
Test [6] concerns the target Nuclear receptor subfamily 1 group I member 2 (Homo sapiens) (UniProt O75469). The test is described as follows: Human pregnane X receptor (PXR) small molecule agonists, qHTS assay (AID 1346982). Also: nearly all actives have a fitted effect of over 35% in size. Also: potency is read from the fitted curve at half-maximal effect. As to activation: % is scaled to controls: 0 for no effect and ±100 for the full control effect. The gist of the method:
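Stable HepG2 line reporting PXR-mediated CYP3A4 expression via luciferase. Treatment: 24 hr with compounds in DMSO at 37 C. Detection: ONE-Glo luminescence.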

The target in test [7] is Nuclear receptor subfamily 1 group I member 2 (Rattus norvegicus) (UniProt Q9R1A7). The experiment in a line: Rat pregnane X receptor (rPXR) activation by small molecules, qHTS assay (AID 1346983). Also: % is scaled to controls: 0 for no effect and ±100 for the full control effect; nearly all actives have a fitted effect of over 20% in size. Conditions: rPXR luciferase reporter cells, One-Glo luminescence, 24 h; stronger effect = higher value. An outline of the steps: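 Cell-based rPXR activation assay: rPXR cells, 2,000 per well, rested 5hr at 37 C, then exposed to compounds in DMSO for 24 hr at 37 C. Luciferase activity read by One-Glo luminescence after 30 min at room temperature.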

Test [8] addresses Nuclear receptor subfamily 1 group I member 2 (Homo sapiens) (UniProt O75469). The experiment in a line: CYP3A4 induction through human pregnane X receptor (PXR) by small molecules, qHTS assay (AID 1346984). Also: nearly all actives have a fitted effect of over 40% in size. Also: potency is read from the fitted curve at half-maximal effect. As to activation: % is scaled to controls: 0 for no effect and ±100 for the full control effect. The gist of the method:
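After 24 h at 37C with compound, DPX-2 cells (HepG2, co-transfected PXR response element and CYP3A4 promoter-luciferase) got 3uM final P450-Glo Luciferin-IPA for 3 h; One-Glo luminescence followed.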

For test [9] the target is unchanged. The test is described as follows: Human pregnane X receptor (PXR) activation by small molecules, qHTS assay (AID 1346985). Also: % is scaled to controls: 0 for no effect and ±100 for the full control effect; nearly all actives have a fitted effect of over 40% in size. An outline of the steps: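 DPX-2 cells (HepG2 co-transfected with a PXR response element and a CYP3A4-promoter luciferase construct) were seeded at 2,000 per well, rested 5 hr at 37C, then exposed to DMSO-dissolved compounds for 24 hr. Activation was read as luciferase luminescence.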

Test [10] deals with Cytochrome P450 2D6 (Homo sapiens) (UniProt P10635). The test is described as follows: Cytochrome P450 Family 2 Subfamily D Member 6 (CYP2D6) small molecule antagonists: luciferase reporter qHTS assay (AID 1671196). Also: nearly all actives have a fitted effect of over 50% in size. Also: potency is read from the fitted curve at half-maximal effect. The gist of the method: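 Chemicals tested for interference with CYP2D6 activity; proluciferin substrate, NADPH regeneration, 1 h at room temperature, luminescent detection.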

Test [11] has as its target Cytochrome P450 2C19 (Homo sapiens) (UniProt P33261). The experiment in a line: Cytochrome P450 Family 2 Subfamily C Member 19 (CYP2C19) small molecule antagonists: luciferase reporter qHTS assay (AID 1671197). Also: nearly all actives have a fitted effect of over 65% in size. Also: potency is read from the fitted curve at half-maximal effect. The gist of the method:
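Relative luminescence units recorded 20 min after the detection reagent stopped a 1 h, 37C CYP2C19 reaction on proluciferin substrate, which was started by NADPH regeneration following 10 min room-temperature compound preincubation; ketoconazole positive control.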
On the technique in general: A reporter such as luciferase makes a cellular process visible.

In test [12] the target is Cytochrome P450 2C9 (Homo sapiens) (UniProt P11712). The test is described as follows: Cytochrome P450 Family 2 Subfamily C Member 9 (CYP2C9) small molecule antagonists: luciferase reporter qHTS assay (AID 1671198). Also: nearly all actives have a fitted effect of over 50% in size. Also: potency is read from the fitted curve at half-maximal effect. The gist of the method:
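P450-Glo proluciferin substrate with CYP2C9 enzyme; 10 min RT preincubation, then NADPH regeneration 1 h at 37C; luciferin detection reagent 20 min RT, luminescence in relative luminescence units.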

The target of test [13] is Cytochrome P450 1A2 (Homo sapiens) (UniProt P05177). The experiment in a line: Cytochrome P450 Family 1 Subfamily A Member 2 (CYP1A2) small molecule antagonists: luciferase reporter qHTS assay (AID 1671199). Also: nearly all actives have a fitted effect of over 50% in size. Also: potency is read from the fitted curve at half-maximal effect. An outline of the steps:
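Read-out is luminescence from luciferin detection reagent (20 min) proportional to CYP1A2 activity; compounds in DMSO preincubated 10 min with enzyme and proluciferin substrate, then NADPH regeneration solution, 1 h, room temperature.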

Test [14] concerns the target Voltage-gated inwardly rectifying potassium channel KCNH2 (Homo sapiens) (UniProt Q12809). The experiment in a line: Human Ether-a-go-go-Related Gene (hERG) channel small molecule antagonists: fluorescence cell-based qHTS assay (AID 1671200). Also: nearly all actives have a fitted effect of over 50% in size. Also: potency is read from the fitted curve at half-maximal effect. The gist of the method: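 U2OS cells expressing the channel were plated at 1000 cells/well, incubated overnight at 37 C, then loaded with FluxOR II thallium-sensitive dye for 1 h at room temperature in the dark, with a further 10 min at room temperature before stimulation.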

Test [15] deals with Acetylcholinesterase (Homo sapiens) (UniProt P22303). The test is described as follows: Acetylcholinesterase (AChE) small molecule antagonists: colormetric cell-based qHTS assay (AID 1347395; calls by dose curve; also: nearly all actives have a fitted effect of over 30% in size; also: potency is read from the fitted curve at half-maximal effect). The gist of the method:
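SH-SY5Y cells, plated overnight at 37 C, were exposed to compounds for 30 min at 37 C and 5% CO2. Acetylthiocholine plus DTNB was then added, and thiocholine from endogenous AChE was quantified colorimetrically after 90 min at 37 C.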

Test [16] shares this target. The test is described as follows: Acetylcholinesterase (AChE) small molecule antagonists: enzyme-based qHTS assay (AID 1347397; calls by dose curve; also: nearly all actives have a fitted effect of over 55% in size; also: potency is read from the fitted curve at half-maximal effect). Particulars: Potency: AChE enzyme activity inhibition. An outline of the steps:
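Colorimetric DTNB read-out of thiocholine released from acetylthiocholine by recombinant human AChE (50 mU/mL as dispensed). Compounds were preincubated 30 min at RT before substrate/DTNB addition, with a 10 min RT reaction.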

For test [17] the target is unchanged. The test is described as follows: Acetylcholinesterase (AChE) small molecule antagonists: fluorescence cell-based qHTS assay (AID 1347398; calls by dose curve; also: nearly all actives have a fitted effect of over 50% in size; also: potency is read from the fitted curve at half-maximal effect). Particulars: Potency: AChE activity. The gist of the method: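 SH-SY5Y, 2,000 cells/well, attached overnight; cmpd 30 min 37 C; acetylthiocholine/Thiolite Green cocktail 40 min RT; fluorescence Ex/Em 490/520 nm.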
For test [18] the target is unchanged. The experiment in a line: Acetylcholinesterase (AChE) small molecule antagonists: enzyme-based qHTS assay with human liver microsomes (AID 1347399; calls by dose curve; also: % is scaled to controls: 0 for no effect and ±100 for the full control effect; nearly all actives have a fitted effect of over 60% in size). Conditions: Potency: qHTS inhibition. The gist of the method:
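Recombinant human AChE (50 mU/mL in the enzyme mix) and human liver microsomes (0.25 mg/mL final) were preincubated with compound and NADPH (0.25 mg/mL final) for 30 min at 37 C. Acetylthiocholine/DTNB was then added; thiocholine was read colorimetrically after 10 min at room temperature.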

Test [19] addresses Cytochrome P450 3A4 (Homo sapiens) (UniProt P08684). The experiment in a line: Cytochrome P450 Family 3 Subfamily A Member 4 (CYP3A4) small molecule antagonists: luciferase reporter qHTS assay (AID 1671201). The gist of the method:
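P450-Glo CYP3A4 system with proluciferin substrate; compounds preincubated 10 min RT with enzyme-substrate mix, then NADPH regeneration added for 1 h RT. Detection reagent 20 min, luminescence read as relative luminescence units.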

Nuclear receptor subfamily 1 group I member 2 (Rattus norvegicus), sequence (Q9R1A7 whole entry, looked up): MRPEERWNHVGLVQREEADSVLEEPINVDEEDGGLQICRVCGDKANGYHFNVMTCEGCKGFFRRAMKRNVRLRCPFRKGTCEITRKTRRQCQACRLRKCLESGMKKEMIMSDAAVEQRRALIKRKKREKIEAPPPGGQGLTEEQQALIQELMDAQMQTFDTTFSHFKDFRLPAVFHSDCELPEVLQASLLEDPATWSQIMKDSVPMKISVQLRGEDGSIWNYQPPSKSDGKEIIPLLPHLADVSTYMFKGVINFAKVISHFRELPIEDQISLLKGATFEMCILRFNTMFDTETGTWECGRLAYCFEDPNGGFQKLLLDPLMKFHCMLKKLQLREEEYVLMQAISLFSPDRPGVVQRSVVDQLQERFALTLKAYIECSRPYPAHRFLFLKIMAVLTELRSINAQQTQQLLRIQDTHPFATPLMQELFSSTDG
Cytochrome P450 2D6 (Homo sapiens), sequence (P10635 whole entry, looked up): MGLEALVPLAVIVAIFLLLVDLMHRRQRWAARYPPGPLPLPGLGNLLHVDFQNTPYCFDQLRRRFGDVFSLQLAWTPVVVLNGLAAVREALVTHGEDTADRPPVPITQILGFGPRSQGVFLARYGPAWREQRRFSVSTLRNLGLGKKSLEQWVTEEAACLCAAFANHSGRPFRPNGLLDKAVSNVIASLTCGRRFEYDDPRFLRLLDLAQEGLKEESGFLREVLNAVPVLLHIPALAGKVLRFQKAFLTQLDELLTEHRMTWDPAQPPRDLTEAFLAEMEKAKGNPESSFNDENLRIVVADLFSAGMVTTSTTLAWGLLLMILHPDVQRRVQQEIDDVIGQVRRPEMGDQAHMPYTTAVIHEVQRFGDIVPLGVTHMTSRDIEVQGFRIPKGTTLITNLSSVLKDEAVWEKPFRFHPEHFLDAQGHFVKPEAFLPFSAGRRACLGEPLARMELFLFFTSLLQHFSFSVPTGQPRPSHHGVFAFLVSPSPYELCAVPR
Voltage-gated inwardly rectifying potassium channel KCNH2 (Homo sapiens), sequence (Q12809 whole entry, looked up): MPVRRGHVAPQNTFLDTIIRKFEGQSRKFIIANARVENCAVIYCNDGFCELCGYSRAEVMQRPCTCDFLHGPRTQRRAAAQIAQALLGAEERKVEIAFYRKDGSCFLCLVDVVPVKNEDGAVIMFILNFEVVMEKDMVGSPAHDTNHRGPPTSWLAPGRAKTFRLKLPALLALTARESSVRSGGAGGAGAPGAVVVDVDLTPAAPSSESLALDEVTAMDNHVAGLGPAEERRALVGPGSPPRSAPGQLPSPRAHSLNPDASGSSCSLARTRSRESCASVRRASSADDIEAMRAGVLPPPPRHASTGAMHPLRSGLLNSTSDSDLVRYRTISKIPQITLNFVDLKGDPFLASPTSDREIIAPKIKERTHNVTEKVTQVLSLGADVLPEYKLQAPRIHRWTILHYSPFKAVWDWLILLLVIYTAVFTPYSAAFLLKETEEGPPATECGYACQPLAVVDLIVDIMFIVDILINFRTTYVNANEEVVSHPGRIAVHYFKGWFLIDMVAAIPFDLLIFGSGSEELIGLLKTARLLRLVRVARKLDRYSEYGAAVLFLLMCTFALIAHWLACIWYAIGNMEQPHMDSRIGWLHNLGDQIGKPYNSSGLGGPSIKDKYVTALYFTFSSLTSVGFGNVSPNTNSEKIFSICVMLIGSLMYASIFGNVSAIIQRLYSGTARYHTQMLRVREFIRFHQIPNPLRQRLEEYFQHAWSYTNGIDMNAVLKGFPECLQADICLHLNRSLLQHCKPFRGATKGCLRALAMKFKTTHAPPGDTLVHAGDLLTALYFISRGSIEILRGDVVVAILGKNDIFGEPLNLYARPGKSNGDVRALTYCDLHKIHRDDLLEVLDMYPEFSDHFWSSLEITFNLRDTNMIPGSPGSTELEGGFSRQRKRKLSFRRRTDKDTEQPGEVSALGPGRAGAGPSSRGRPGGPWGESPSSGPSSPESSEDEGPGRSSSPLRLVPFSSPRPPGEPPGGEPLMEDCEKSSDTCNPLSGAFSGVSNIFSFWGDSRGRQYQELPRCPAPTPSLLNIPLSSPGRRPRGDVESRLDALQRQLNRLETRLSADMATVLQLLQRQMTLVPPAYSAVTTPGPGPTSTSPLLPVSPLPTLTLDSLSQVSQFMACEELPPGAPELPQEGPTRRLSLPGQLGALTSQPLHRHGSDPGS
Nuclear receptor subfamily 1 group I member 2 (Homo sapiens), sequence (O75469 whole entry, looked up): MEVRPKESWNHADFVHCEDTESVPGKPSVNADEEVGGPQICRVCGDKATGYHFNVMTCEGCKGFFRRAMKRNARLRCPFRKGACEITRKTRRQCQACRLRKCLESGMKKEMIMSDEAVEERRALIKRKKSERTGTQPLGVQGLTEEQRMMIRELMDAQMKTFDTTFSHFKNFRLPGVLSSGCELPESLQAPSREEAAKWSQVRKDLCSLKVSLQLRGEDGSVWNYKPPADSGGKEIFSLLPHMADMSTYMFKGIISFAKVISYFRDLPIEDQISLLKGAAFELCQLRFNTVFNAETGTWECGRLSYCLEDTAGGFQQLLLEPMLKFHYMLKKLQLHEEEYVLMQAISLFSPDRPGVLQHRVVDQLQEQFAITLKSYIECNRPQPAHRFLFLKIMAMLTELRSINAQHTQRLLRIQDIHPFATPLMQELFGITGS
Cytochrome P450 1A2 (Homo sapiens), sequence (P05177 whole entry, looked up): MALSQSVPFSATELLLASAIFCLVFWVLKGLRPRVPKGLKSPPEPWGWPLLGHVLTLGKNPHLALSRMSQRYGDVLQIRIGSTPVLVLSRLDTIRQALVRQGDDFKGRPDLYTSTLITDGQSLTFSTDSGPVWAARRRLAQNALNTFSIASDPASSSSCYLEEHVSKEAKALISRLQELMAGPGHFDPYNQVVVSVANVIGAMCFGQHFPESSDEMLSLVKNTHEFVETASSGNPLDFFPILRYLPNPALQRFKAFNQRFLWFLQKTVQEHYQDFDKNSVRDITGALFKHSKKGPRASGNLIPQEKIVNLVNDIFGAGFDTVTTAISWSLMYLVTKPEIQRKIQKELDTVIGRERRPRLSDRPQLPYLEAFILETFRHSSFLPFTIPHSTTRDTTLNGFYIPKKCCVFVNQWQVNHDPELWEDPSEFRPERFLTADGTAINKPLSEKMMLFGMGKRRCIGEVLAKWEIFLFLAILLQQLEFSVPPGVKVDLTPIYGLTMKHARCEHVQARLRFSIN
Acetylcholinesterase (Homo sapiens), sequence (P22303 whole entry, looked up): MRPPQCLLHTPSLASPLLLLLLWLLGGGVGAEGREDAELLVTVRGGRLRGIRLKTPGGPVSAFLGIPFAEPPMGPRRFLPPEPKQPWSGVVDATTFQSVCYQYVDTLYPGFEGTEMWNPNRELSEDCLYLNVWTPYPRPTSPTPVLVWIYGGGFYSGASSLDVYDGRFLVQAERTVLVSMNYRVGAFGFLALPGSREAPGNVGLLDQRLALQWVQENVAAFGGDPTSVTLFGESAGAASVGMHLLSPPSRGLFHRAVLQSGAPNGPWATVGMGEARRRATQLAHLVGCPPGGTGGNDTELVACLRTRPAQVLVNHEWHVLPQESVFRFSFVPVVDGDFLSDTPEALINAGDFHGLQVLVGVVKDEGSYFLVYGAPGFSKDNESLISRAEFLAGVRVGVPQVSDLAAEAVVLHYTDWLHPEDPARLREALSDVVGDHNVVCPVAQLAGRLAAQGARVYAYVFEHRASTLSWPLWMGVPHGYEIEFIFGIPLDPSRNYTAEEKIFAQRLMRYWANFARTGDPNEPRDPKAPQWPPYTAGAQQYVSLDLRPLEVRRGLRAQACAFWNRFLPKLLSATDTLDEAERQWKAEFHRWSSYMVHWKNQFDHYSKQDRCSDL
Cytochrome P450 2C19 (Homo sapiens), sequence (P33261 whole entry, looked up): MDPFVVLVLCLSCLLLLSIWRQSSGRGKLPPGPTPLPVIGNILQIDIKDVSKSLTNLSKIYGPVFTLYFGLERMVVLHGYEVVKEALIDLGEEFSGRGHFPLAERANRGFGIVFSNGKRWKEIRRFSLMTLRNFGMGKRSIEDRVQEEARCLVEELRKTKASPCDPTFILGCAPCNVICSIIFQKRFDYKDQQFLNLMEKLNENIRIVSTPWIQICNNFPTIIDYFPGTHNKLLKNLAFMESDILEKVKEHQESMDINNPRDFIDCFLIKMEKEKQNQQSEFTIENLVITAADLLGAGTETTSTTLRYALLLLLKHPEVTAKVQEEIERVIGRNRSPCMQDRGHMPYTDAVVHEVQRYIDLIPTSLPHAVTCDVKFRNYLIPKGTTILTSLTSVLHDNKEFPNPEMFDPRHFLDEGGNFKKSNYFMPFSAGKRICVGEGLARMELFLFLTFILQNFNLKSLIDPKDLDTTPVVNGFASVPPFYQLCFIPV
Cytochrome P450 2C9 (Homo sapiens), sequence (P11712 whole entry, looked up): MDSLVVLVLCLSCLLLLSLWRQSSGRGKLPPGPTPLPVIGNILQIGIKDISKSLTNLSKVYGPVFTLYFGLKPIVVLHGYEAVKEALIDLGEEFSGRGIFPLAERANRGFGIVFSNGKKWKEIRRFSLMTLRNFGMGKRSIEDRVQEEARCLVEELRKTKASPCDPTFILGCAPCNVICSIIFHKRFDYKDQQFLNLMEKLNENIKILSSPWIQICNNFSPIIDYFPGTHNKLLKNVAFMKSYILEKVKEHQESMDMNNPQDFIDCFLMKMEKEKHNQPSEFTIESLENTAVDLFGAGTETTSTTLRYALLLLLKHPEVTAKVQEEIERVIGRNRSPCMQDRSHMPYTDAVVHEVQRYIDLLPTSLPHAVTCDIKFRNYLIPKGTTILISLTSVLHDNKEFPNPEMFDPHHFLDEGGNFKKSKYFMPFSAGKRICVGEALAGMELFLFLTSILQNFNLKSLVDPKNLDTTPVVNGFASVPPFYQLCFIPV

As to `NN=C(N)N`, the Potency entry in test [1], in test [2], in test [3], in test [4], in test [5] and in test [6] was “inactive” each time. The Potency entry in test [8], in test [10], in [12] and in [14] was “inactive” each time. The max activation in [7] is -0.866% (inactive). In addition, the call in test [9] was inactive. In addition, the Potency in test [11] is 44.8 µM (active) and inactive; in test [13], 31.7 µM (active) and 27.5 µM (active).
For the compound `Clc1cccc(C(Cl)(Cl)Cl)n1`, the Potency entry in test [1], in test [2], in [3], in test [4], in [5] and in test [6] was “inactive” throughout. The Potency entry in [15], in test [16], in test [17], in test [18], in test [10] and in [11] was “inactive” in each case. Also, the Potency result in test [12] and in test [14] was “inactive” throughout. For the same compound, the Potency in test [13] was 11.2 µM (active).
Regarding `CC(C)Nc1ccc(Nc2ccccc2)cc1`, the Potency in test [1] is 20 µM (active) and 27.3 µM (active); in test [3], 24.2 µM (active) and 38.6 µM (active); in test [5], 38.4 µM (active) and 61.1 µM (active); in test [6] it was 4.31 µM (active) and 5.45 µM (active); in test [8], 14.1 µM (active); in test [10], 8.91 µM (active) and 10 µM (active). Also, the Potency in test [11] is 3.16 µM (active) and 3.99 µM (active); in test [12], 501 nM (active) and 1.12 µM (active); in test [13] it was 35.5 µM (active) and 35.6 µM (active); in test [14], 24.4 µM (active); in test [19], 12.6 µM (active) and 28.3 µM (active). Also, the Potency result in test [2], in test [4], in [15], in test [16] and in test [18] was “inactive” in each case.
As for `CC[n+]1c(-c2ccccc2)c2cc(N)ccc2c2ccc(N)cc21`, the Potency is 27.2 µM (active) in test [1]; 60.8 µM (active) and 29.8 µM (active) in test [3]; 38.4 µM (active) and 23.7 µM (active) in test [5]; 31.6 µM (active) and 19.5 µM (active) in test [15]; 79.3 µM (active) in [16]; 31.6 µM (active) and 12.3 µM (active) in test [17]. In addition, the Potency in [10] is 562 nM (active) and 2.19 µM (active); in [11], 7.07 µM (active) and 5.49 µM (active); in [12], 35.4 µM (active) and 30.9 µM (active); in [13], 9.99 µM (active) and 10.2 µM (active). Further, the Potency entry in test [2], in test [4], in test [6], in test [8], in test [18] and in test [14] was “inactive” each time. In test [7], the max activation is -4.94% (inactive) and -4.01% (inactive). Moreover, the call in [9] was inactive.
With `ClC(Cl)(Cl)c1ccccc1`, the Potency result in test [1], in test [2], in [3], in test [4], in [5] and in [6] was “inactive” throughout. Besides, the Potency entry in [15], in test [16], in test [17], in test [18], in test [10] and in [12] was “inactive” each time. Also, the Potency entry in test [13] and in test [14] was “inactive” each time. Moreover, in test [11], the Potency was 89.5 µM (active) and inactive.
As for `CCOP(=O)(OCC)OCC`, the Potency entry in test [1], in test [2], in test [3], in [4], in [5] and in test [6] was “inactive” each time. The Potency result in [15], in test [16], in test [17], in test [18], in [10] and in test [14] was “inactive” in each case. The Potency was 49.4 µM (active) and inactive in test [11]; 35 µM (active) and inactive in test [12]; 17.5 µM (active) and inactive in [13].
